# D2 ag-1 = Beta-Arrestin HTS for Positive Allosteric Modulators of the Human D2 Dopamine Receptor: Agonists | D(2) dopamine receptor (Homo sapiens), P14416 | DiscoveRx PathHunter D2 beta-arrestin, luminescence, 90 min; 100% = 57 uM dopamine signal | activation, % (test concentration not listed) | actives 0.084% (n = 360,000) | AID 624465, 2012; in the data active = activation above about 40%; inconclusive = between about 15% and that limit
#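 DiscoveRx PathHunter D2 beta-arrestin cells (2,100/well) attached overnight, then compound-stimulated 90 min at 37 C in HBSS/10 mM HEPES/0.1% Tween-20 buffer; beta-galactosidase complementation read by luminescence after 1 h at ambient temperature. Dopamine 57 uM final (EC100) as control.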
# D2 PAM-1 = HTS Assay for Positive Allosteric Modulators of the Human D2 Dopamine Receptor: Primary Screen for Potentiators; HEK293 T-REx D2, calcium flux, EC20 dopamine potentiation; potentiation, % at 10 µM; actives 0.34% (n = 340,000); AID 485347, 2010;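 active = potentiation over 3 SD above the plate norm, cut at about 30% in these data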; also: 0% is about no effect
#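 Tetracycline-induced HEK293 T-REx cells force-coupled to calcium signalling expressed D2; compounds were pin-added after a 10 s baseline, read kinetically 180 s, then an EC20 dopamine challenge followed with a further 180 s calcium read.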
# D2 ag-2 = HTS Assay for Allosteric Agonists of the Human D2 Dopamine Receptor: Primary Screen for Agonists; D(2) dopamine receptor (Homo sapiens), P14416; HEK293 T-REx D2 cells, calcium flux agonist mode; activation, % at 2 µM; actives 0.53% (n = 340,000);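 active = activation over 3 SD above normal in the single-dose calcium agonist read, cut at about 30% in these data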; also: 0% is about no effect
#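 Agonism is scored from calcium flux in a force-coupled, inducible HEK293 cell line expressing D2, read kinetically for 180 s after compound addition against dopamine controls.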
# D2 PAM-2 = Beta-Arrestin HTS for Positive Allosteric Modulators of the Human D2 Dopamine Receptor: Potentiators; D(2) dopamine receptor (Homo sapiens), P14416; DiscoveRx D2 beta-arrestin cells, luminescence, 90 min; 100% = 57 uM dopamine signal; potentiation, % (test concentration not listed); actives 0.23% (n = 360,000); AID 624464, 2012; in the data active = potentiation above about 50%; inconclusive = mostly about 30% to 49%
#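 D2 cells co-treated with compound plus 50 nM dopamine (EC20) for 90 min at 37 deg C to detect potentiation. Beta-arrestin recruitment was read as enzyme-fragment luminescence after 1 h at ambient temperature. Full response was set by 57 uM dopamine.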
# D2 antag = HTS Assay for Allosteric Antagonists of the Human D2 Dopamine Receptor: Primary Screen for Antagonists | HEK293 TREx D2 cells, calcium flux, dopamine EC80 | D(2) dopamine receptor (Homo sapiens), P14416 | actives 2% (n = 340,000) | inhibition, % at 10 µM; in the data active = inhibition above about 30%; inactive = below that, where a call was filed; also: 0% is about no effect
#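 Tetracycline-induced HEK293 T-REx cells expressing D2 force-coupled to calcium signalling were dye-loaded, exposed to compound for 180 s, then challenged with an EC80 of dopamine; calcium flux was followed kinetically for a further 180 s.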
# D3 ag = qHTS of D3 Dopamine Receptor Agonist: D3 Dopamine Receptor B-arrestin Agonist Confirmatory Assay | shares compounds with D2 ag-2 | DiscoveRx D3 beta-arrestin cells, luminescence, 90 min | Potency, µM (doses to about 76.9 µM), for the others: at the highest dose activation, hits mostly activators | actives 4% (n = 2,300);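 also: potency is read from the fitted curve at half-maximal effect; 100% = dopamine control response; nearly all actives have a fitted effect of over 70% in size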
# Target sequence (P35462 whole entry, looked up): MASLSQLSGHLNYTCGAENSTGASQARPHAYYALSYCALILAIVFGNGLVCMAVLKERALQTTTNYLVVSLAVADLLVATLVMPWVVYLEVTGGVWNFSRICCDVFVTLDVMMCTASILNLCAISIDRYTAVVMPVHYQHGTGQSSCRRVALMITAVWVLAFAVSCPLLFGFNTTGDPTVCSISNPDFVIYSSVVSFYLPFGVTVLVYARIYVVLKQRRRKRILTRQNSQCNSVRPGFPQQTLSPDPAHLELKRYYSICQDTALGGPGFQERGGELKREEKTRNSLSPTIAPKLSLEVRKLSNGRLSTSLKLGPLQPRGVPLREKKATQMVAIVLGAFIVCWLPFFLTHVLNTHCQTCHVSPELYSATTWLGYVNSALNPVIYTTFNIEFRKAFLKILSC
# D2 ag-3 = qHTS of D3 Dopamine Receptor Agonist: D2 Dopamine Receptor B-arrestin Agonist Counterscreen. Potency, µM (series often up to 76.9 µM), for inactives: at the highest dose activation, usual class: activators. shares compounds with D2 ag-2. DiscoveRx PathHunter D2 beta-arrestin, luminescence, 90 min; response scale: percent relative to full dopamine signal. actives 5.9% (n = 2,300); also: potency is read from the fitted curve at half-maximal effect; % of control where 0% means no effect; nearly all actives have a fitted effect of over 70% in size
# * = called active by the depositor; ? = inconclusive; . = no result given; ! = not active in a repeat. A selection: hits, their analogues and other compounds. The true share with any hit is near 2.4%. Unless noted, calls follow the shape of the dose curve; as a rule, active = well fitted activation curve with a large enough effect; inconclusive = small, poorly fitted or top-dose-only effect; inactive = flat fitted curve, though single readings scatter.
SMILES,D2 ag-1,D2 PAM-1,D2 ag-2,D2 PAM-2,D2 antag,D3 ag,D2 ag-3
CCN(CC)C1=CC2=CC(=C(C#N)C#N)CCC2CC1 (centres undefined),3,-16,209*,-2,76*,-7%,17%
CCCCNC(=O)CCCn1c(=O)c2ccccc2n(CC(=O)Nc2ccccc2OCC)c1=O,.,-6,0,.,.,.,.
COc1cc2c(cc1OC)C(=Cc1ccc(N(C)C)cc1)C=C2,-5,.,.,-10,.,.,.
O=c1c2cccnc2[nH]c(=S)n1CCCN1CCN(c2ccc(F)cc2)CC1,13,-24,54*,-30,101*,5%,14%
Cc1ccc(/C=N/NC(=O)C2CC(=O)N(c3ccccc3)C2)s1 (centres undefined),-4,-8,-1,-22,-18,.,.
O=C(CCc1ccc(Oc2cc([N+](=O)[O-])cc([N+](=O)[O-])c2)cc1)NC1CCCC1,?,-4,0,3,5,.,.
COc1cc(CC(=O)Nc2ccc3nc(C)sc3c2)cc(OC)c1OC,-1,1,56*,-5,-11,2%,1%
Fc1ccc(-n2cc(-c3ccccc3)c3c(N4CCOCC4)ncnc32)cc1,?,13,1,20,-2,.,.
O=C(CSc1nc2[nH]c(=O)cc(O)c2s1)NCCc1ccccc1,2,17,0,-14,0,.,.
CCN(CC)CC(C)CNC(=O)CN1C(=O)CSc2ccc(S(=O)(=O)N3CCOCC3)cc21 (centres undefined),0,-11,54*!,-2,-8,-3%,5%
COc1cc(OC)cc(-c2c(-c3cccs3)c3cc(-c4ccc(N(C)C)nc4)ccc3n2C)c1,-4,20,0,-3,3,2%,14%
COc1ccc(OC)c(N2C(=O)CC(Cc3ccc(Cl)cc3)C2=O)c1 (centres undefined),-2,29,1,-13,-22,.,.
CC(NCc1ccccc1)C1COc2ccccc2O1 (centres undefined),4,-19,38*,-21,29,11%,4%
CSc1ccc(C(=S)N2CCN(CCO)CC2)cc1,-3,10,-1,-12,-21,.,.
CC(C)N1CCN(Cc2cccc(-c3ccco3)c2)CC1CCO (centres undefined),3,-3,0,-16,14,-8%,-6%
Cc1ccc(S(=O)(=O)N2CCOCC2)cc1C(=O)N1CCN(c2ncccn2)CC1,6,-16,36*,25,-27,-8%,-1%
COc1ccc(C2CC(C(F)(F)F)n3nc(C(=O)NCc4c(C)nn(C)c4C)c(Cl)c3N2)cc1 (centres undefined),5,-6,-1,22,16,.,.
COc1ccc(C(=O)NCC2OCCc3ccccc32)cc1OC (centres undefined),-2,-4,1,-8,4,.,.
COC(=O)Nc1ncc(CN2CCC(c3ccccc3)CC2)s1,13,-28,85*,-25,98*,8%,22%
O=C(CN1CCc2ccccc2C1)Nc1ccccc1F,?,-17,47*,1,64*,?,23%
Cn1cc(C(=O)NCCc2ccccc2)c(=O)c2cc(S(=O)(=O)N3CCCCCC3)ccc21,.,10,0,.,.,.,.
CCOC(=O)C1=CCN(Cc2ccccc2)CC1,77*,-17,83*,13,101*,19%,?
